Screens (PubChem)
Sampled rows, rich in hits. Any-hit rate of the full collection: about 11%.
Pf growth 48h = Primary qHTS for delayed death inhibitors of the malarial parasite plastid, 48 hour incubation; P. falciparum luciferase growth in erythrocytes, 48 h; Potency, µM (doses to about 28.7 µM), without a hit: top-dose activity change, negative = inhibition, most hits filed as inhibitors; 5.9% of 310,000 active
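Read-out is firefly luciferase luminescence from an integrated reporter in P. falciparum, so falling signal marks reduced parasite growth. Infected erythrocytes were at 2% hematocrit and 0.1% parasitemia (final) in Albumax-supplemented RPMI 1640.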
AMA1 RON2 block = qHTS for Inhibitors of AMA1-RON; Towards Development of Antimalarial Drug Lead: Primary Screen. Plasmodium falciparum AMA1 (3D7) - RON2 peptide interaction. AlphaScreen AMA1-biotinylated RON2 peptide binding. Potency, µM (top dose mostly 58.2 µM), for inactives: top-dose activity change, negative = inhibition, most hits filed as inhibitors. 0.2% of 360,000 active;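 further: 0% = vehicle wells and -100% = peptide control; nearly all actives have a fitted effect of over 45% in size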
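AMA1 (3D7) with his tag at 25 nM final met compounds first, then biotinylated RON2 peptide at 25 nM; detection used donor plus acceptor beads, 10 µg/mL apiece, read by AlphaScreen after 30 min at room temperature.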
Pf growth 96h = Primary qHTS for delayed death inhibitors of the malarial parasite plastid, 96 hour incubation; P. falciparum luciferase reporter growth, 96 h; Potency, µM (highest dose often 28.7 µM), for the others: at the top dose activity change, negative = inhibition, hits mostly inhibitors; 6.9% of 320,000 active; AID 504834, 2011
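Delayed-death screen, second-generation endpoint: infected erythrocytes, 2% hematocrit, 0.05% parasitemia final; 96 hours at 37 C, 5% CO2; luciferase detection reagent; luminescence decrease equals reduced growth.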
HCV inh = qHTS Assay for Inhibitors of Hepatitis C Virus (HCV) | Huh7.5.1 HCVcc-Cre infection, luciferase reporter, 44 h | Potency, µM (highest dose often 41.8 µM), for the others: at the highest dose activity change, negative = inhibition, usual class: inhibitors | 3.4% of 340,000 active | AID 651820, 2012
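HCVcc-Cre virus at an moi near 0.5 was added right after compound to cells cultured 4 h from seeding (1,000 cells/well). Luciferase activity was determined 44 h later, 15 min after substrate addition at RT.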
Starred values were filed as active, the others as inactive; i = inactive; u = inconclusive; x = no result given; ! = a repeat was not active; [ ] = dose if it differs, or a comment. The call rests on the fitted dose curve; in most records, active means well fitted curve in the direction sought with a large enough effect; inconclusive means small, poorly fitted or top-dose-only effect, or another doubt; inactive means no such curve, though single readings can be large; an effect the other way counts as inactive or inconclusive. Unless noted, on the % scale 0 is the no-effect control and ±100 the full control effect; potency means the concentration at half of the fitted maximal effect.

SMILES | Pf growth 48h | AMA1 RON2 block | Pf growth 96h | HCV inh
Cc1ccc(NC(=S)N2CCN(S(=O)(=O)c3ccccc3)CC2)cc1 | -1% | -11% | u | 13%
COc1ccc(NC(=O)CN(C)CC(=O)Nc2cccc(S(=O)(=O)N(C)c3ccccc3)c2)cc1 | u | -12% | u | u
CCCNC(=O)c1cc(C2CCCCN2S(C)(=O)=O)on1 (stereo not drawn) | x | -4% | x | x
NS(=O)(=O)c1ccc(CCNC(=O)c2cccc([N+](=O)[O-])c2)cc1 | -8% | 4% | 9% | -13%
CCOC(=O)c1sc(NC(=O)CCN2CCN(CC)CC2)c(C(=O)OCC)c1C | u | 2% | u | 10µM*
CCc1cc(C(=O)N/N=C/c2ccc(O)cc2)c2ccccc2n1 | 11% | 43% | 4% | u
CCOC(=O)Cn1ncc2c3ccccc3n(CC(=O)OCC)c2c1=O | x | -16% | 0% | 6%
CCCc1cc(=O)[nH]c(SCC(=O)CSc2nc(CCC)cc(=O)[nH]2)n1 | 5% | 86% | -20% | 8%
O=C(CCN1C(=O)c2cccc([N+](=O)[O-])c2C1=O)Nc1nccs1 | -2% | 17% | 110% | 20%
O=c1cc(CS(=O)(=O)c2ccccc2)nc(-c2ccncc2)[nH]1 | 12µM* | -4% | u | 11%
Cc1cccc(C)c1OC(=O)CN1C(=O)c2ccccc2C1=O | 139% | 16% | 0% | 4%
COC(=O)C1(C)NC(c2ccc(F)cc2)C2C(=O)N(c3ccc(C)cc3)C(=O)C21 (stereo not drawn) | -1% | 0% | 2.3µM* | 9%
CCCCn1nc(C(=O)NCC(c2cccs2)N2CCOCC2)c2ccccc2c1=O (stereo not drawn) | 9.3µM* | -7% | u | u
CCN(CC)CCC(c1ccc2c(c1)OCO2)c1c(OC)cc(OC)c2ccc(=O)oc12 (stereo not drawn) | u | 6% | u | 1%[8.37 µM]
CCOc1cc(C(=O)Nc2cccc3ncccc23)cc(OCC)c1OCC | x | -3% | 15µM* | -6%
CCOC(=O)c1sc(N)c(C(=O)OCC)c1COC(=O)C1CC(=O)N(Cc2ccco2)C1 (stereo not drawn) | u | -5% | u | 13µM*
Nc1[nH]c(=O)ncc1F | -2% | 1% | 5% | 8%[8.37 µM]
CCCN1CCc2c(sc(NC(=O)c3ccc(S(=O)(=O)N4CCN(C(=O)OCC)CC4)cc3)c2C(N)=O)C1 | 10µM* | -8% | u | u
Cc1cccc(NC(=O)CN2CCN(C(=O)c3ccc(-c4nc5ccccc5s4)o3)CC2)c1C | 5% | -11% | u | u
Cc1ccc2nc(NC(=O)C3CCCN(S(=O)(=O)c4cccc5nsnc45)C3)sc2c1 (stereo not drawn) | 10µM* | -3% | u | 11µM*
Cc1cc(OC(C)C(=O)N/N=C/CC(C)c2ccccc2)ccc1Cl (stereo not drawn) | -18% | 50% | x | -4%
COc1ccc(C)cc1CN(C)c1ccc(S(=O)(=O)N2CCN(C)CC2)cn1 | 10µM* | u | u | u
O=C1C(Oc2ccccc2)C(c2ccc3c(c2)OCO3)N1CCc1ccc(F)cc1 (stereo not drawn) | u | 0% | 0% | 7%
CCCc1cc(=O)oc2cc3oc(C)c(C)c3cc12 | 39% | -5% | x | 22µM*
Cc1ccc(N2C(=O)c3ccc(C(=O)O)cc3C2=O)cc1C | x | -4% | u | 6%
SMILES | Pf growth 48h | AMA1 RON2 block | Pf growth 96h | HCV inh
Cc1cc(=O)[nH]c(N/N=C/c2cc(C)n(-c3ccccc3)c2C)n1 | u | 48% | u | u
C[C@@H]1C(=O)O[C@H]2[C@H](O)[C@@]34[C@H]5C[C@@H](C(C)(C)C)[C@]36[C@@H](OC(=O)[C@@H]6O)O[C@@]4(C(=O)O5)[C@@]12O | 25% | -8% | 21% | -3%
CCOC(=O)c1c(C)[nH]c(C)c1C(=O)CSc1nc2ccccc2c(=O)n1-c1ccc(Cl)cc1 | u | -14% | 9.3µM* | u
Cn1c(N)c(C(=O)CSc2nnc(NC3CCCCC3)s2)c(=O)n(C)c1=O | u | 0% | 1.3µM* | -4%
O=C(COC(=O)CNS(=O)(=O)c1ccc(F)c(F)c1F)Nc1ccc(OC(F)F)cc1 | 5% | 6% | 23% | 3%
COc1ccccc1-c1c(-c2ccc(OCC(=O)NN)cc2O)n[nH]c1C(F)(F)F | 8.3µM* | 50% | 7.4µM* | u
C=CCn1c(=O)c2ccccc2n2c(SCC(=O)Nc3sc(C(=O)N(CC)CC)c(C)c3C(=O)OCC)nnc12 | 12µM* | 9% | 0% | 6.3µM*!
CCCNC(=O)C1(C)CCN(C(=O)c2oc3ccccc3c2C)C1 (stereo not drawn) | x | 5% | x | x
Cc1c(/C=N/Nc2nc3ccccc3[nH]2)c2ccccc2n1C | 0.52µM* | -32% | 0.47µM* | u
CCOC(=O)N1CCC(NC(=O)c2oc3c(c2C)-c2[nH]ncc2CC3)CC1 | x | 10% | 8.3µM* | 16%
CN(C)c1ccc(-c2csc(C(C)(O)c3ccc(F)c(F)c3)n2)cc1 (stereo not drawn) | x | 20µM* | x | x
CCOc1ccc(C2CC(c3cccc(OC)c3OC)n3nnnc3N2)cc1Cl (stereo not drawn) | 12µM* | 1% | 5% | 11µM*
Cc1cc(C)nc(NC(=O)c2ccc(COc3ccccc3Cl)cc2)c1 | -5% | -23% | 9.3µM* | u
COc1ccc(C)cc1N(C(=O)COc1cccc(F)c1)c1nc2ccccc2s1 | 0.74µM* | -5% | u | -2%
Cc1ccc2sc(N(CCCN(C)C)C(=O)c3ccc(S(=O)(=O)N(C)C4CCCCC4)cc3)nc2c1C | 10µM* | u | 12µM* | u
NC1=NC[C@@H](CC2CCCCC2)N1CCc1cc(C(F)(F)F)cc(C(F)(F)F)c1 | x | 1% | x | u
O=C(c1cc(-c2ccccc2)nc2ccccc12)N1CCCc2ccccc21 | 2.9µM* | u | u | 1%
CC(C)(C)OC(=O)N1CCC[C@H]1C(=O)N1CCC[C@H]1C(=O)NCc1ccncc1 | x | -1% | x | x
Cc1ccc2c(c1)sc1nncn12 | x | -2% | x | x
CCc1ccccc1NC(=O)CSc1nc2n[nH]c(C)c2c(=N)n1-c1ccc(OC)cc1 | u | 20% | 32% | 11µM*
CCOC(=O)c1c(C)[nH]c(C)c1C(=O)COC(=O)c1ccc(Cl)c(S(=O)(=O)NCc2ccccc2)c1 | x | -2% | u | 7.1µM*
O=C(CCN1CCOCC1)NC1CCCN(Cc2ccccc2F)C1 (stereo not drawn) | 3% | 0% | 8% | 38%
CC(c1ccccc1)n1cnc2ccccc21 (stereo not drawn) | -18% | -5% | 32% | 2%
Cc1noc(C)c1S(=O)(=O)NCc1ccc2c(c1)OCO2 | x | 2% | 34% | 9%
CCCCOc1ccc(NC(=O)CN2CCN(C(=O)OCC)CC2)cc1 | 9.3µM* | -24% | u | -4%
Cc1cc(NC(=O)Nc2cc(C)nn2-c2ccccc2)n(-c2ccccc2)n1 | x | 11% | 0% | u
